This is an account of results in PubChem BioAssay (Tox21).

A short description of test [1]: qHTS RealTime-Glo MT Cell Viability Assay in HepG2 cells - 24 hour (AID 1224867). Note: nearly all actives have a fitted effect of over 50% in size. Put shortly: (§1)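 Real-time, nonlytic viability: 600 HepG2 cells/well mixed with NanoLuc enzyme plus prosubstrate; 5 h settle, compound (DMSO) added by pintool; luminescence monitored over 40 h at 37 C.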
In general terms: qHTS replaces the single test concentration by a dilution series.

A short description of test [2]: qHTS RealTime-Glo MT Cell Viability Assay in HEK293 cells - 32 hour (AID 1224868). Note: nearly all actives have a fitted effect of over 50% in size. Note: potency is the fitted concentration of half-maximal effect. In short, it runs like this:
(§2)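 Cells + reagent dispensed (600 cells/well, HEK293) → 5 h at 37 C/5% CO2 → 23 nL compound in DMSO pinned → 40 h at 37 C → luminescence read at 0, 8, 16, 24, 32, 40 h.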

A short description of test [3]: A CellTox Green Cytotoxicity Assay to monitor cytotoxicity in HEK293 cells - 0 hour (AID 1224869). Note: nearly all actives have a fitted effect of over 50% in size. Put shortly:
(§3)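 Read-out: fluorescence of a cell-impermeant cyanine dye staining DNA of dead cells, proportional to cytotoxicity. HEK293, 600 cells/well with reagent, compound (23 nL DMSO) added after 5 h; reads at 0, 8, 16, 24, 32, 40 h.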

Test [4] in a line: qHTS RealTime-Glo MT Cell Viability Assay in HepG2 cells - 40 hour (AID 1224870). Note: nearly all actives have a fitted effect of over 50% in size. Put shortly: (§4)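 Real-time viability: cells seeded at 600 per well together with NanoLuc and cell-permeant prosubstrate, compounds added after 5 h incubation. Luminescence tracked at 0, 8, 16, 24, 32 and 40 h of exposure.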
Test [5] in a line: A CellTox Green Cytotoxicity Assay to monitor cytotoxicity in HEK293 cells - 40 hour (AID 1224871). Note: nearly all actives have a fitted effect of over 45% in size. Note: potency is the fitted concentration of half-maximal effect. In short, it runs like this: as §3
A short description of test [6]: qHTS RealTime-Glo MT Cell Viability Assay in HEK293 cells - 16 hour (AID 1224872). Note: nearly all actives have a fitted effect of over 50% in size. Note: potency is the fitted concentration of half-maximal effect. In short, it runs like this: as §2
Test [7] is described as follows: qHTS RealTime-Glo MT Cell Viability Assay in HepG2 cells - 8 hour (AID 1224873). Note: nearly all actives have a fitted effect of over 55% in size. Put shortly: as §4
The nature of test [8]: qHTS RealTime-Glo MT Cell Viability Assay in HEK293 cells - 40 hour (AID 1224874). Note: nearly all actives have a fitted effect of over 50% in size. Note: potency is the fitted concentration of half-maximal effect. The settings on record: RealTime-Glo luminescence; max response: stronger effect = lower value. In short, it runs like this:
(§5)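 Luminescence readout at each listed time point; HEK293, 600 cells/well, RealTime-Glo MT reagent added with cells; compounds pinned (23 nL in DMSO) after 5 h at 37 C; continuous culture at 37 C.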

Test [9] in a line: A CellTox Green Cytotoxicity Assay to monitor cytotoxicity in HEK293 cells - 24 hour (AID 1224875). Note: series mostly up to about 77 µM; nearly all actives have a fitted effect of over 45% in size. Put shortly: as §3
The nature of test [10]: A CellTox Green Cytotoxicity Assay to monitor cytotoxicity in HepG2 cells - 16 hour (AID 1224876). Note: nearly all actives have a fitted effect of over 45% in size. Put shortly: (§6)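 HepG2, 600 cells/well premixed w/ CellTox Green; 5 h settle, 37 C/5% CO2; pintool cpd add (DMSO); 37 C, 40 h; fluorescence read at 0, 8, 16, 24, 32, 40 h.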
Test [11] in a line: qHTS RealTime-Glo MT Cell Viability Assay in HepG2 cells - 32 hour (AID 1224877). Note: nearly all actives have a fitted effect of over 55% in size. In short, it runs like this: as §1
Test [12] in a line: A CellTox Green Cytotoxicity Assay to monitor cytotoxicity in HepG2 cells - 24 hour (AID 1224878). Note: nearly all actives have a fitted effect of over 45% in size. In short, it runs like this: as §6
A short description of test [13]: A CellTox Green Cytotoxicity Assay to monitor cytotoxicity in HepG2 cells - 40 hour (AID 1224879). Note: nearly all actives have a fitted effect of over 40% in size. In short, it runs like this:
as §6

Test [14] in a line: qHTS RealTime-Glo MT Cell Viability Assay in HEK293 cells - 0 hour (AID 1224880). In short, it runs like this:
as §5

Test [15] is described as follows: A CellTox Green Cytotoxicity Assay to monitor cytotoxicity in HEK293 cells - 32 hour (AID 1224881). Note: nearly all actives have a fitted effect of over 40% in size. Note: potency is the fitted concentration of half-maximal effect. In short, it runs like this:
as §3

Test [16] is described as follows: A CellTox Green Cytotoxicity Assay to monitor cytotoxicity in HepG2 cells - 0 hour (AID 1224882). Note: nearly all actives have a fitted effect of over 35% in size. In short, it runs like this:
as §6

Test [17] in a line: A CellTox Green Cytotoxicity Assay to monitor cytotoxicity in HepG2 cells - 32 hour (AID 1224883). Note: nearly all actives have a fitted effect of over 50% in size. In short, it runs like this: as §6
A short description of test [18]: A CellTox Green Cytotoxicity Assay to monitor cytotoxicity in HEK293 cells - 8 hour (AID 1224884). Note: nearly all actives have a fitted effect of over 35% in size. In short, it runs like this:
as §3

A short description of test [19]: qHTS RealTime-Glo MT Cell Viability Assay in HepG2 cells - 16 hour (AID 1224885). Note: nearly all actives have a fitted effect of over 50% in size. Put shortly:
as §1

Molecules are shown by their SMILES. A number with no mark means an inactive call. Results filed as inconclusive are left out. Calls of active or inactive are those of the source. Calls come from the whole dose curve; as a rule, active = well fitted curve in the direction sought with a large enough effect in the repeat runs; inconclusive = weak or mixed curves; inactive = no such curve, though single readings can be large; an effect the other way counts as inactive or inconclusive.
% is set by controls: 0 for no effect and ±100 for the full control effect.

For `C=CCOC(=O)CCCCCC`, the call in test [1], in test [4], in [7], in test [11] and in [19] was inactive. Further, the Potency result in test [2], in test [3], in test [5], in test [6], in test [9] and in test [10] was “inactive” in each case. For the same molecule, the Potency result in test [12], in test [13], in [14], in test [15], in [16] and in test [17] was “inactive” in each case. Further, the Potency entry in [18] is “inactive”. For the same molecule, in test [8], the max response was 3.28%.

For `O=Cc1cc2ccccc2o1`, the outcome in test [1], in test [4], in test [7], in [11] and in test [19] was inactive. The Potency entry in test [2], in test [3], in test [5], in test [6], in [9] and in [10] was “inactive” in each case. Moreover, the Potency result in test [12], in [13], in test [14], in test [15], in test [16] and in test [17] was “inactive” each time. Moreover, in test [18], the Potency entry is “inactive”. Further, the max response in test [8] was -1.57%.

Consider `CC(S)C(C)S` (stereo unspecified), for which the molecule was called inactive in test [1], in test [4], in test [7], in [11] and in test [19]. Further, the Potency result in [2], in test [3], in test [5], in test [6], in test [9] and in [10] was “inactive” each time. In addition, the Potency result in test [12], in test [13], in test [14], in test [15], in test [17] and in test [18] was “inactive” in each case. For the same molecule, the max response in [8] is 7.38%.

As for `COC(=O)c1cccc(Cl)c1`, the molecule was called inactive in [1], in test [4], in [7], in test [11] and in test [19]. Besides, the Potency result in test [2], in [3], in [5], in test [6], in [9] and in test [10] was “inactive” each time. In addition, the Potency result in test [12], in test [13], in test [14], in test [15], in test [17] and in test [18] was “inactive” throughout. Moreover, in [8], the max response was 11%.

For the molecule `CC(C)[C@H]1CC[C@H](C)C[C@@H]1O`, the outcome in test [1], in [4], in test [7], in test [11] and in test [19] was inactive. For the same molecule, the Potency result in test [2], in test [3], in [5], in test [6], in test [9] and in [10] was “inactive” each time. The Potency entry in [12], in [13], in test [14], in test [15], in [16] and in [17] was “inactive” throughout. Also, in test [18], the Potency entry is “inactive”. Besides, the max response in [8] is 2.31%.

Take `COc1c2occc2c(OC)c2c(=O)cc(C)oc12`: the outcome in test [1], in test [4], in [7], in test [11] and in test [19] was inactive. For the same molecule, the Potency in test [2], in test [6] and in test [8] was 9.52 µM (active) throughout. Also, the Potency result in test [3], in [5], in test [9], in test [10], in [12] and in test [13] was “inactive” in each case. Besides, the Potency entry in test [14], in test [15], in test [17] and in test [18] was “inactive” throughout.

With `Cc1c(C(=O)c2c[nH]n(C)c2=O)ccc(S(C)(=O)=O)c1C1=NOCC1`, the outcome in [1], in test [4], in test [7], in [11] and in [19] was inactive. Moreover, the Potency entry in test [2], in test [3], in test [5], in test [6], in test [9] and in test [10] was “inactive” each time. In addition, the Potency result in test [12], in test [13], in test [14], in test [15], in test [16] and in [17] was “inactive” in each case. Besides, in test [18], the Potency entry is “inactive”. For the same molecule, the max response in [8] was 2.86%.

For `C[C@H]1[C@@H](c2ccccc2)NC(=O)N1C`, the result in test [1], in test [4], in test [7], in [11] and in [19] was inactive. Also, the Potency result in test [2], in test [3], in [5], in test [6], in [9] and in test [10] was “inactive” throughout. The Potency entry in test [12], in test [13], in test [14], in test [15], in test [16] and in test [17] was “inactive” in each case. The Potency result in test [18] was “inactive”. The max response in [8] was -8.69%.

On to `CC1(C)[C@H]2CC[C@](C)(C2)[C@H]1O`, for which the molecule was classed as inactive in [1], in test [4], in test [7], in [11] and in test [19]. For the same molecule, the Potency entry in test [2], in test [3], in test [5], in test [6], in test [9] and in [12] was “inactive” each time. In addition, the Potency result in test [13], in test [14], in test [15], in test [16], in test [17] and in test [18] was “inactive” throughout. Further, in test [8], the max response is -1.99%.

In the case of `CC1CC(=O)CC(C)(C)C1` (stereo unspecified), the molecule was called inactive in test [1], in [4], in [7], in test [11] and in test [19]. In addition, the Potency entry in [2], in test [3], in test [5], in [6], in test [9] and in test [10] was “inactive” throughout. The Potency entry in test [12], in [13], in test [14], in [15], in test [17] and in test [18] was “inactive” in each case. Further, the max response in test [8] is -1.21%.

For the molecule `O=C1OCCO1`, the result in [1], in test [4], in [7], in test [11] and in test [19] was inactive. In addition, the Potency result in test [2], in [3], in test [6], in test [9], in [10] and in test [12] was “inactive” throughout. Also, the Potency result in test [13], in test [14], in test [16], in [17] and in test [18] was “inactive” in each case. The Potency was 291 nM (active) in test [5] and 366 nM (active) in test [15]. The max response in test [8] was 1.36%.

As to `Cc1c(NC(=O)c2cccnc2)c(=O)n(-c2ccccc2)n1C`, the outcome in test [1], in test [4], in [7], in test [11] and in test [19] was inactive. For the same molecule, the Potency result in test [2], in test [3], in test [5], in test [6], in [9] and in [10] was “inactive” throughout. The Potency result in test [12], in [13], in test [14], in [15], in test [16] and in test [17] was “inactive” in each case. For the same molecule, the Potency entry in test [18] was “inactive”. In test [8], the max response is 2.99%.

With `O=C1CCCCO1`, the molecule was called inactive in test [1], in test [4], in [7], in test [11] and in test [19]. Further, the Potency result in test [2], in test [3], in [5], in test [6], in test [9] and in [10] was “inactive” in each case. Besides, the Potency result in [12], in [13], in test [14], in test [15], in [16] and in [17] was “inactive” each time. The Potency entry in [18] was “inactive”. For the same molecule, the max response in test [8] is 1.35%.

With `C=C(C)C1CC=C(C)C(=O)C1` (stereo unspecified), the result in [1], in test [4], in test [7], in [11] and in test [19] was inactive. Also, the Potency entry in [2], in test [3], in test [5], in [6], in test [9] and in test [10] was “inactive” in each case. Also, the Potency result in test [12], in [13], in test [14], in [15], in test [16] and in [17] was “inactive” throughout. The Potency result in [18] was “inactive”. Moreover, the max response in [8] was 0.21%.
